SNCA expr inhib: Primary qHTS assay for inhibitors of alpha-synuclein gene (SNCA) expression; HEK-293 SNCA-luciferase knock-in, luminescence, 24 h; Potency, µM (series often up to 57.2 µM), for the others: at the highest dose activity change, negative = inhibition, usual class: inhibitors; 140,000 compounds, 0.17% hits;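 note: potency is the fitted concentration of half-maximal effect; plate controls were DMSO cells for no effect and cell-free wells for full effect; nearly all actives have a fitted effect of over 45% in size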
IP6K1 inhibitor: Primary qHTS assay for small molecule inhibitors of Inositol hexaphosphate kinase 1 (IP6K1); 140,000 compounds, 0.81% hits; Inositol hexakisphosphate kinase 1 (Homo sapiens), Q92551; IP6K1 kinase, ADP-Glo luminescence, 2 h; hits give low values; activity change, % (series mostly up to about 58 µM); in the data active = activity change below about -25%; note: % is set by controls: 0 for no effect and ±100 for the full control effect
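ADP-Glo luminescence measures ADP made by human IP6K1 during a 2 h RT reaction with ATP/IP6 (mix at 1.3 mM/130 uM); top library doses 57.5 and 19.1 uM final.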
SNCA viab count: GF-AFC viability counterscreen for inhibitors of alpha-synuclein gene (SNCA) expression | 150,000 compounds, 0.12% hits | HEK-293-SNCA-luc viability, GF-AFC fluorescence, 24 h | Potency, µM (doses to about 57.1 µM), for the others: top-dose activity change, negative = cytotoxicity, most hits filed as cytotoxic;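 note: potency is the fitted concentration of half-maximal effect; 0% = DMSO-treated cells and -100% = medium-only wells without cells; nearly all actives have a fitted effect of over 30% in size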
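Cytotoxicity counterscreen: after 24 h compound treatment of genome-edited SNCA-luciferase HEK-293 cells, live-cell protease substrate GF-AFC read by fluorescence after 30 min; activity scaled between DMSO (0%) and medium-only (-100%), curves Hill-fitted.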
KDM5B inh: Primary screen for KDM5B Histone Demethylases FDH-coupled qHTS. KDM5B demethylase, FDH-coupled NADH fluorescence (FDH is formaldehyde dehydrogenase). Potency, µM (titrated, usually from 57.7 µM), usual class: inhibitors. 220,000 compounds, 2.6% hits; note: potency is the fitted concentration of half-maximal effect; 0% is about no effect; nearly all actives have a fitted effect of over 70% in size
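qHTS format, multiple compound concentrations. Buffer 50 mM HEPES pH 7.5/0.01% Tween-20; 200 nM KDM5BΔAP final; 10 min compound preincubation; substrate-mix levels 12.5 µM peptide, 25 µM α-KG, 0.25 mM NAD⁺; 30 min RT; ΔRFU.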
An asterisk follows results filed as active; i = inactive; u = inconclusive; x = not tested or not shown; ! = not active in a repeat; [ ] = another dose, or the depositor's remark. Compounds with a hit are over-represented: about 3% of the library has one in this group of screens. Unless noted, calls come from the whole dose curve; as a rule, active = well fitted curve in the direction sought with a large enough effect; inconclusive = small, poorly fitted or top-dose-only effect, or another doubt; inactive = no such curve, though single readings can be large; an effect the other way counts as inactive or inconclusive.

SMILES	SNCA expr inhib	IP6K1 inhibitor	SNCA viab count	KDM5B inh
O=C(NCC1CCCO1)c1cc2c(=O)[nH]c(-c3ccccc3)cn2n1 (stereo unspecified)	-12%	-22	-12%	22µM*
COc1ccccc1-c1ccc(CN2CCC(NC(=O)C3CCCCC3)C2)cc1 (stereo unspecified)	x	8	x	x
O=C(Nc1ccc(F)c(F)c1)N1CCc2c(c3ccccc3n2CC2CC2)C1	u	-7	-10%	22µM*
C[C@H](NC(=O)C[C@@H]1c2nc(NC(=O)c3ccc(F)cc3)sc2C[C@@H]2[C@](C)(CO)[C@H](O)CC[C@]21C)c1ccccc1	u	-8	u	32µM*
CC1(CCCCc2ccccc2)COc2ccc(C(=O)Nc3cccnc3)cc2N1 (stereo unspecified)	u	-12	0%[87.6 µM]	28µM*
Fc1ccccc1-c1cc2c(cn1)CN(Cc1cccnc1)CCN2	u	-16	-1%[87.6 µM]	32µM*
O=C(Nc1cccc(-n2cccn2)c1)C1CCCN(Cc2cccc(F)c2F)C1 (stereo unspecified)	-1%	0	-11%	i
Cc1cnc(C)c(-c2cc(O)c3c(c2)CN(C(=O)c2ccncn2)CCO3)n1	-5%	22	1%	25µM*
O=C(NC1CCN(c2cc(-c3ccccc3)[nH]n2)CC1)c1ccccc1	39%	12	8%	i
O=C(Nc1ccccc1)N[C@H]1C[C@H]2C(=O)NC[C@@H](CCC(=O)N3CCN(c4ccccc4)CC3)N2C1	14%	17	3%	i
c1ccc(Nc2cc3c(cn2)CN(Cc2ccc4[nH]ccc4c2)CCN3)cc1	-2%[87.6 µM]	-22	u	u
O[C@H]1[C@H](NCc2ccncc2)[C@H]2CO[C@H](O2)[C@@H]1N1CCN(c2ccccc2)CC1	-13%[87.6 µM]	-4	4%[87.6 µM]	22µM*
Cc1nc(-c2ccccc2OC2CN(C(=O)c3ccoc3)C2)no1	42%	-5	5%	i
O=C(NC1CCc2nn(CC3CC3)c(=O)n2CC1)c1n[nH]c2ccccc12 (stereo unspecified)	-1%	-10	0%	28µM*
Cc1noc(C)c1-c1cc(-c2cccc(F)c2)cn2cncc12	16%[87.6 µM]	-8	-17%[87.6 µM]	u
COCCN1Cc2nc(Nc3ccc(C(F)(F)F)cc3)ccc2OCC1=O	6%[87.6 µM]	-17	-13%[87.6 µM]	25µM*
CCN1C[C@H]2COc3ccc(C)cc3[C@H]2N(C(=O)CC2CCCC2)CCC1=O	x	4	x	x
CCOc1ccc(NC(=O)CCc2c(C)nc3nc(C)nn3c2C)cc1	14%	8	-2%	i
OC[C@@H]1CN(Cc2ccco2)C[C@H]1c1ccncc1	-27%	-11	-6%	i
CCC(=O)N1CC(C(=O)N2CCN(c3ccccn3)CC2)C2(CCOCC2)C1 (stereo unspecified)	12%	-4	0%	32µM*
COc1ccc(-c2cn3cc(C(=O)NCCCc4ccccc4)nc3s2)cc1	-1%	-8	-7%	x
CCC(=O)N1CCc2c(sc3ncnc(N)c23)C1	13%	2	5%	28µM*
Cc1nnc2ccc(N3CCN(C(=O)c4cccc(Cl)c4)CC3)nn12	x	5	x	x
COCCNC(=O)c1cc(C2CC2)nc2onc(C3CCNC3)c12 (stereo unspecified)	7%	16	10%	79µM*
O=C(O)C1CCc2nnc(C3CCCN([S+](=O)([O-])c4ccccc4)C3)n21 (stereo unspecified)	-3%	1	8%	56µM*
SMILES	SNCA expr inhib	IP6K1 inhibitor	SNCA viab count	KDM5B inh
CN(Cc1cccc(N2CCN(C(=O)c3c(Cl)cccc3Cl)CC2)c1)[S+](C)(=O)[O-]	x	4	x	x
O=C1CN(C(=O)c2cccc(C(F)(F)F)c2)CC(O)CN1Cc1ccc(Cl)cc1 (stereo unspecified)	x	-6	x	x
Cc1ccc(Nc2ccnc(N3CCCC3C(=O)N3CCN(Cc4ccccc4)CC3)n2)cc1 (stereo unspecified)	4%	2	-20%[12.5 µM]	x
O[C@@H]1C[C@@H](c2nnc3n2CCN(Cc2cccc4[nH]ccc24)C3)N(Cc2ccccc2)C1	19%	14	-7%[12.5 µM]	25µM*
COc1ccccc1-c1cc2c(nc1OC)nc(CC1CC1)n2C	0%[87.6 µM]	13	2%[87.6 µM]	40µM*
CN(C)c1cc(=O)c2ccnc(-c3ccccc3F)c2o1	-13%[87.6 µM]	-20	0%[87.6 µM]	i
Cn1cnc2cc(-c3ccc(F)cc3)cc(C(=O)NCCN3CCOCC3)c21	16%[87.6 µM]	54	-7%[87.6 µM]	u
Fc1ccc(CN2CC[C@H](c3nc4ccc(C(F)(F)F)cc4[nH]3)C2)cc1F	7.9µM*	10	32µM*	i
COc1ccc(CNC(=O)C2CCCN(c3nccc(Nc4ccc(OC)cc4)n3)C2)cc1 (stereo unspecified)	u	-1	u	x
COc1cccc(CN2Cc3nc(Oc4ccccc4)ccc3OCC2=O)c1	-5%[87.6 µM]	10	-11%[87.6 µM]	i
CN1[C@@H](CCC(=O)N2CCN(c3ccccn3)CC2)CNC(=O)[C@H]2NCC[C@H]21	17%[87.6 µM]	7	7%[87.6 µM]	35µM*
Cc1ncc2n1C(=O)N(C1CCN(Cc3ccc(F)cc3)CC1)C2	u	10	u	i
CNC(=O)c1cc2cc(-c3c(C)noc3C)nc(-c3cccc(CO)c3)c2o1	72%[87.6 µM]	0	-10%[87.6 µM]	35µM*
O=C(NCc1ccccn1)C1CCCCN1Cc1ccc(-c2ccsc2)cc1 (stereo unspecified)	-2%	-9	1%	x
CC1(CCCCc2ccccc2)COc2ccc(C(=O)NCc3ccncc3)cc2N1 (stereo unspecified)	-8%[87.6 µM]	1	-6%[87.6 µM]	32µM*
Cc1ccccc1C(=O)NC1CCN(c2cc(-c3cccs3)[nH]n2)C1 (stereo unspecified)	-15%	-3	-9%	13µM*
COc1cc(F)ccc1-c1ccc2c(n1)c(=O)ncn2CCC(F)(F)F	-8%[87.6 µM]	0	3%[87.6 µM]	u
COc1ccc(F)cc1-c1ccc(CN2CCCCC2C(=O)NCc2cccs2)cc1 (stereo unspecified)	x	-5	x	x
COc1ccc(F)cc1-c1ccc(CN2CCC(NC(=O)c3ccc(C)cc3)C2)cc1 (stereo unspecified)	x	-11	x	x
Cc1cc(NC(=O)Cn2ccn3nc4c(c3c2=O)CCCC4)no1	26%	0	9%	25µM*
COc1ccc(NC(=O)Cn2c(=O)n(-c3ccc(C)c(C)c3)c(=O)c3c4c(sc32)CCCCC4)cc1Cl	42%	-33*	u	i
Cc1cccc2c1O[C@H]1[C@H](CO)CN([S+](=O)([O-])Cc3ccccc3)[C@@H]21	x	21	x	x
COc1ccccc1-c1nccc2c(=O)cc(C3=CCOCC3)oc12	-27%[87.6 µM]	-9	-16%[87.6 µM]	u
Cc1cn2nc(C(=O)N3CCN(C(=O)c4ccco4)CC3)cc2c(N2CCCC2)n1	u	-2	u	32µM*
Clc1ccccc1CN1CC[C@H](c2nnc(-c3ccccc3)o2)C1	29%[87.6 µM]	-7	1%[87.6 µM]	i
O=C(Nc1ccccc1)N1C[C@@H]2C[C@H](C1)c1ccc(-c3cccc(C(F)(F)F)c3)c(=O)n1C2	10%	11	0%	32µM*
COc1ccc(F)cc1-c1cccc(C(=O)NCC(=O)N2CCOCC2)c1	x	-8	x	x

Compound activity as filed in PubChem.
